In PubChem BioAssay AID1159580 (chemical genetic matrix, 2015):
The whole screen tested about 5,500 compounds, of which about 2,000 (36%) were called active. About 18% were inconclusive and are not listed. No stated cut-off is given here; in the data, active means normalized growth mostly below about 0.91 (no sharp cut-off); inconclusive means no clear call, values can overlap the other calls; inactive means mostly above about 0.92. The list shows a part of the results.

Experiment: chemical genetic growth profiling, strain panel (AID 1159580);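 further: tested at 20 µM; growth read once vehicle control cultures reached saturation at 30 °C; 1 = growth at the plate median or of vehicle wells; lower values mean less growth of the strain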
Conditions: growth OD
[1] = S. cerevisiae deletion strains, locus YDL101C, strain DUN1, active compounds read low
[2] = S. cerevisiae deletion strains, locus YHR030C, strain SLT2, active compounds read low

Measured: normalized growth

CCSc1nnc(N)s1
inactive: S. cerevisiae deletion strains, locus YAL013W, strain DEP1, active compounds read low 1.02 | S. cerevisiae deletion strains, locus YBR229C, strain ROT2, active compounds read low 1.01 | [1] 1.01 | S. cerevisiae deletion strains, locus YDL134C, strain PPH21, active compounds read low 1.01 | S. cerevisiae deletion strains, locus YDR150W, strain NUM1, active compounds read low 1 | S. cerevisiae deletion strains, locus YEL061C, strain CIN8, active compounds read low 0.996 | S. cerevisiae deletion strains, locus YGR078C, strain PAC10, active compounds read low 1.01 | [2] 1.05 | S. cerevisiae deletion strains, locus YHR087W, strain rtc3, active compounds read low 1.01 | S. cerevisiae deletion strains, locus YJL187C, strain SWE1, active compounds read low 1.01 | S. cerevisiae deletion strains, locus YJR043C, strain POL32, active compounds read low 1 | S. cerevisiae deletion strains, locus YJR075W, strain HOC1, active compounds read low 0.994 | S. cerevisiae deletion strains, locus YLR039C, strain RIC1, active compounds read low 1.01 | S. cerevisiae deletion strains, locus YLR058C, strain SHM2 (second series), active compounds read low 1.01 | S. cerevisiae deletion strains, locus YLR085C, strain ARP6, active compounds read low 0.999 | S. cerevisiae deletion strains, locus YLR262C, strain YPT6, active compounds read low 1.05 | S. cerevisiae deletion strains, locus YML094W, strain GIM5, active compounds read low 0.995 | S. cerevisiae deletion strains, locus YMR219W, strain ESC1, active compounds read low 1.01 | S. cerevisiae deletion strains, locus YMR263W, strain SAP30, active compounds read low 1 | S. cerevisiae deletion strains, locus YMR307W, strain GAS1, active compounds read low 0.981 | S. cerevisiae deletion strains, locus YNL128W, strain TEP1, active compounds read low 1.01 | S. cerevisiae deletion strains, locus YNL153C, strain GIM3, active compounds read low 0.997 | S. cerevisiae deletion strains, locus YNL298W, strain CLA4 (second series), active compounds read low 0.995 | S. cerevisiae deletion strains, locus YNL322C, strain KRE1, active compounds read low 1.02 | S. cerevisiae deletion strains, locus YNR030W, strain Alg12, active compounds read low 1.01 | S. cerevisiae deletion strains, locus YPL055C, strain LGE1, active compounds read low 0.997 | S. cerevisiae deletion strains, locus YPL241C, strain CIN2, active compounds read low 1.01 | S. cerevisiae deletion strains, locus YPR135W, strain CTF4, active compounds read low 1.11 | S. cerevisiae strains, strain wild type, active compounds read low 1.01

N#CC(C#N)=C/C=C(/Sc1ccc(F)c(Cl)c1)c1ccc(Cl)cc1
active: [2] 0.741 | S. cerevisiae deletion strains, locus YLR113W, strain HOG1, active compounds read low 0.632
inactive: S. cerevisiae deletion strains, locus YAR019C, strain CDC15, active compounds read low 0.937 | S. cerevisiae deletion strains, locus YBL105C, strain PKC1, active compounds read low 0.948 | S. cerevisiae deletion strains, locus YBR135W, strain CKS1, active compounds read low 0.943 | S. cerevisiae deletion strains, locus YBR136W, strain MEC1, active compounds read low 0.949 | S. cerevisiae deletion strains, locus YBR160W, strain CDC28, active compounds read low 0.958 | S. cerevisiae deletion strains, locus YDL017W, strain CDC7, active compounds read low 0.961 | S. cerevisiae deletion strains, locus YDL028C, strain MPS1, active compounds read low 0.949 | [1] 0.961 | S. cerevisiae deletion strains, locus YDL108W, strain KIN28, active compounds read low 0.947 | S. cerevisiae deletion strains, locus YDL132W, strain cdc53, active compounds read low 0.942 | S. cerevisiae deletion strains, locus YDL214C, strain PRR2, active compounds read low 0.891 | S. cerevisiae deletion strains, locus YDR052C, strain DBF4, active compounds read low 0.956 | S. cerevisiae deletion strains, locus YDR054C, strain cdc34, active compounds read low 0.943 | S. cerevisiae deletion strains, locus YDR226W, strain ADK1, active compounds read low 0.964 | S. cerevisiae deletion strains, locus YDR477W, strain SNF1, active compounds read low 0.839 | S. cerevisiae deletion strains, locus YER123W, strain YCK3, active compounds read low 0.822 | S. cerevisiae deletion strains, locus YER133W, strain GLC7, active compounds read low 0.872 | S. cerevisiae deletion strains, locus YFL009W, strain cdc4, active compounds read low 0.943 | S. cerevisiae deletion strains, locus YFL029C, strain CAK1, active compounds read low 0.951 | S. cerevisiae deletion strains, locus YFR003C, strain YPI1, active compounds read low 0.951 | S. cerevisiae deletion strains, locus YFR019W, strain FAB1, active compounds read low 0.95 | S. cerevisiae deletion strains, locus YFR028C, strain CDC14, active compounds read low 0.949 | S. cerevisiae deletion strains, locus YGR040W, strain KSS1, active compounds read low 0.823 | S. cerevisiae deletion strains, locus YGR052W, strain FMP48, active compounds read low 0.81 | S. cerevisiae deletion strains, locus YGR092W, strain DBF2, active compounds read low 0.759 | S. cerevisiae deletion strains, locus YHR079C, strain IRE1, active compounds read low 0.806 | S. cerevisiae deletion strains, locus YHR082C, strain KSP1, active compounds read low 0.839 | S. cerevisiae deletion strains, locus YHR205W, strain SCH9, active compounds read low 0.608 | S. cerevisiae deletion strains, locus YIL147C, strain SLN1, active compounds read low 0.951 | S. cerevisiae deletion strains, locus YJL095W, strain BCK1, active compounds read low 0.69 | S. cerevisiae deletion strains, locus YJL128C, strain PBS2, active compounds read low 0.896 | S. cerevisiae deletion strains, locus YJL157C, strain FAR1, active compounds read low 0.892 | S. cerevisiae deletion strains, locus YJR016C, strain ILV3, active compounds read low 0.937 | S. cerevisiae deletion strains, locus YJR066W, strain TOR1 (second series), active compounds read low 0.748 | S. cerevisiae deletion strains, locus YJR066W, strain TOR1, active compounds read low 0.781 | S. cerevisiae deletion strains, locus YKL048C, strain ELM1, active compounds read low 0.932 | S. cerevisiae deletion strains, locus YKL067W, strain YNK1, active compounds read low 0.888 | S. cerevisiae deletion strains, locus YKL101W, strain HSL1, active compounds read low 0.834 | S. cerevisiae deletion strains, locus YKL193C, strain SDS22, active compounds read low 0.947 | S. cerevisiae deletion strains, locus YKL203C, strain TOR2, active compounds read low 0.87 | S. cerevisiae deletion strains, locus YLR133W, strain CKI1, active compounds read low 0.906 | S. cerevisiae deletion strains, locus YLR403W, strain SFP1, active compounds read low 0.753 | S. cerevisiae deletion strains, locus YML070W, strain DAK1, active compounds read low 0.855 | S. cerevisiae deletion strains, locus YMR001C, strain CDC5, active compounds read low 0.944 | S. cerevisiae deletion strains, locus YMR205C, strain PFK2 (second series), active compounds read low 0.89 | S. cerevisiae deletion strains, locus YMR277W, strain FCP1, active compounds read low 0.941 | S. cerevisiae deletion strains, locus YNL006W, strain LST8, active compounds read low 0.976 | S. cerevisiae deletion strains, locus YNL020C, strain ARK1, active compounds read low 0.884 | S. cerevisiae deletion strains, locus YNL161W, strain CBK1, active compounds read low 0.96 | S. cerevisiae deletion strains, locus YNL183C, strain NPR1, active compounds read low 0.749 | S. cerevisiae deletion strains, locus YNL207W, strain RIO2, active compounds read low 0.938 | S. cerevisiae deletion strains, locus YNL222W, strain SSU72, active compounds read low 0.955 | S. cerevisiae deletion strains, locus YNL307C, strain MCK1 (second series), active compounds read low 0.711 | S. cerevisiae deletion strains, locus YOL078W, strain AVO1, active compounds read low 0.94 | S. cerevisiae deletion strains, locus YOL136C, strain PFK27, active compounds read low 0.879 | S. cerevisiae deletion strains, locus YOR061W, strain CKA2, active compounds read low 0.827 | S. cerevisiae deletion strains, locus YOR119C, strain RIO1, active compounds read low 0.876 | S. cerevisiae deletion strains, locus YOR231W, strain MKK1, active compounds read low 0.781 | S. cerevisiae deletion strains, locus YOR329C, strain SCD5, active compounds read low 0.956 | S. cerevisiae deletion strains, locus YPL031C, strain PHO85, active compounds read low 0.758 | S. cerevisiae deletion strains, locus YPL153C, strain RAD53, active compounds read low 0.856 | S. cerevisiae deletion strains, locus YPL204W, strain HRR25, active compounds read low 0.856 | S. cerevisiae deletion strains, locus YPL209C, strain IPL1, active compounds read low 0.954 | S. cerevisiae deletion strains, locus YPL256C, strain CLN2, active compounds read low 0.877 | S. cerevisiae deletion strains, locus YPR025C, strain CCL1, active compounds read low 0.956 | S. cerevisiae deletion strains, locus YPR106W, strain ISR1, active compounds read low 0.957 | S. cerevisiae deletion strains, locus YPR111W, strain DBF20, active compounds read low 0.944 | S. cerevisiae deletion strains, strain NNK1, active compounds read low 0.946 | S. cerevisiae deletion strains, strain TSCII, active compounds read low 0.945
